# Measured values taken from PubChem BioAssay (EPA / NIEHS).
# Inconclusive results are not listed. Calls of active or inactive are those of the source. How the source made its calls, unless noted: active means hit-call score of the fitted dose curve at least 0.9, where 1 is the maximum; inactive means score below 0.9.
# Key:
# [1] = ATG_TAL_CIS: Attagene CIS-FACTORIAL HepG2 Assay for human TAL Basal Promoter (AID 2282966); conditions: HepG2 Attagene cis-factorial TAL promoter reporter; actives raise or lower the signal;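 further: background control endpoint measuring basal TAL promoter reporter mRNA not a specific factor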
# Summary of the method: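 HepG2 cells transiently transfected with multiplexed cis-promoter reporter units, dosed 24 h. Reporter mRNA quantified by RT-PCR, 6-FAM labelling, HpaI digestion and capillary electrophoresis; TAL basal promoter serves as background control, fitted bidirectionally versus DMSO.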
# [2] = ATG_TGFb_CIS: Attagene CIS-FACTORIAL HepG2 Assay for human Transforming Growth Factor (TGF) (AID 2282967); conditions: HepG2 Attagene CIS TGFb reporter, mRNA transcription; actives raise or lower the signal
# Summary of the method: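 After a 24-hour incubation with compound, transfected HepG2 cells were lysed for RNA; reporter cDNA was amplified, fluorescently end-labeled and separated by CE. DMSO served as baseline for bidirectional fits.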
# [3] = ATG_VDRE_CIS: Attagene CIS-FACTORIAL HepG2 Assay for human Vitamin D Receptor Element (VDRE) (AID 2282968); conditions: HepG2 VDRE cis-reporter transcription, actives raise or lower the signal
# Summary of the method: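 RT-PCR/CE readout of reporter mRNA; HepG2, transient transfection, 24 h dosing; DMSO baseline; bidirectional analysis.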
# [4] = molecular target: Nuclear receptor subfamily 1 group I member 3 (Homo sapiens) (UniProt Q14994); experiment: ATG_CAR_TRANS: Attagene TRANS-FACTORIAL HepG2 Assay for human Constitutive Androstane Receptor (CAR) (AID 2282969; active means hit-call score of the fitted dose curve at least 0.9, where 1 is the maximum;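 further: activators raise reporter mRNA above DMSO so AC50 marks induction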); conditions: HepG2 Attagene TRANS-FACTORIAL CAR reporter
# Summary of the method: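 HepG2 cells transiently transfected with multiplexed GAL4-UAS reporter units expressing chimeric NR-Gal4 proteins; compound exposure 24 h. Reporter mRNA measured by RT-PCR, 6-FAM labelling, HpaI digestion and capillary electrophoresis; gain-of-signal fitted against DMSO baseline.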
# [5] = molecular target: X-box-binding protein 1 (Homo sapiens) (UniProt P17861); experiment: ATG_Xbp1_CIS: Attagene CIS-FACTORIAL HepG2 Assay for human X-box Binding Protein 1 (XBP1) (AID 2282972); conditions: HepG2 XBP1 cis-element reporter, Attagene multiplex; actives raise or lower the signal
# Summary of the method: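 HepG2, transient MRTU transfection (cis-promoter driven), 24 h compound exposure. Total RNA → oligo(dT) RT → PCR → 6-FAM labeling → HpaI cut → CE. Bidirectional fit vs DMSO.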
# [6] = molecular target: Estrogen-related receptor gamma (Homo sapiens) (UniProt P62508); experiment: ATG_ERRg_TRANS: Attagene TRANS-FACTORIAL HepG2 Assay for human Estrogen-Related Receptor gamma (ERRg) (AID 2282977; active means hit-call score of the fitted dose curve at least 0.9, where 1 is the maximum;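 further: hits increase reporter signal over DMSO so potencies reflect activators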); conditions: HepG2 Attagene TRANS reporter, ERRg transactivation
# Summary of the method: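 Transfect HepG2 with multiple GAL4-UAS reporter transcription units; dose chemicals 24 h; isolate RNA, reverse-transcribe with oligo(dT), PCR-amplify, label with 6-FAM, digest with HpaI; size fragments by capillary electrophoresis. DMSO serves as negative control.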
# [7] = molecular target: Bile acid receptor (Homo sapiens) (UniProt Q96RI1); experiment: ATG_FXR_TRANS: Attagene TRANS-FACTORIAL HepG2 Assay for Farnesoid X Receptor (FXR) (AID 2282979; active means hit-call score of the fitted dose curve at least 0.9, where 1 is the maximum;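 further: hits raise reporter mRNA above DMSO so AC50 marks FXR activation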); conditions: HepG2 Attagene TRANS FXR-GAL4 reporter transcription
# Summary of the method: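 HepG2 cells were transiently transfected with GAL4-UAS reporters driven by chimeric NR-Gal4 proteins and dosed for 24 h. Reporter mRNA was quantified by RT-PCR, fluorescent labelling, HpaI digestion and capillary electrophoresis, with gain of signal scored versus DMSO.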
# [8] = molecular target: Oxysterols receptor LXR-beta (Homo sapiens) (UniProt P55055); experiment: ATG_LXRb_TRANS: Attagene TRANS-FACTORIAL HepG2 Assay for human Liver X Receptor beta (LXRb) (AID 2282981; active means hit-call score of the fitted dose curve at least 0.9, where 1 is the maximum); conditions: HepG2 Attagene TRANS GAL4-LXRb reporter, mRNA
# Summary of the method: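 In this TRANS format, exogenous chimeric NR-Gal4 protein activity, not endogenous factors, drives reporter expression in transfected human HepG2 cells. Exposure lasted 24 h; reporter mRNA was read by fluorescent capillary electrophoresis.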
# [9] = ATG_M_06_TRANS: Attagene TRANS-FACTORIAL HepG2 Assay for M06 Transcription Factor (Internal Marker) (AID 2282983; active means hit-call score of the fitted dose curve at least 0.9, where 1 is the maximum); conditions: HepG2 Attagene TRANS M06 internal marker reporter
# Summary of the method: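 HepG2 cells transiently transfected with GAL4-UAS multiple reporter units, dosed 24 h. Reporter RNA reverse-transcribed, PCR-amplified, 6-FAM-labeled, HpaI-digested and quantified by capillary electrophoresis; this internal-marker signal fitted upward relative to DMSO.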
# [10] = molecular target: Transcriptional activator Myb (Homo sapiens) (UniProt P10242); experiment: ATG_Myb_CIS: Attagene CIS-FACTORIAL HepG2 Assay for human Myeloblastosis (Myb) Proto-Oncogene Transcription Factor (AID 2282986); conditions: HepG2 Attagene CIS-FACTORIAL Myb reporter transcription; actives raise or lower the signal
# Summary of the method: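 After 24 h of compound dosing, total RNA from transfected HepG2 cells is reverse-transcribed and the reporter sequences amplified, labeled and separated by capillary electrophoresis. Values come from bidirectional fitting against DMSO.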
# [11] = molecular target: Nuclear respiratory factor 1 (Homo sapiens) (UniProt Q16656); experiment: ATG_NRF1_CIS: Attagene CIS-FACTORIAL HepG2 Assay for human Nuclear Respiratory Factor 1 (NRF1) Orphan Gene (AID 2282987); conditions: HepG2 NRF1 cis-element reporter, Attagene multiplex; actives raise or lower the signal
# Summary of the method: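 Measured: fluorescent reporter-specific RT-PCR products from transfected HepG2 cells, separated by capillary electrophoresis. Exposure lasted 24 h. Analysis used bidirectional curve fitting with DMSO as negative control.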
# [12] = molecular target: Steroid hormone receptor ERR1 (Homo sapiens) (UniProt P11474); experiment: ATG_ERRa_TRANS: Attagene TRANS-FACTORIAL HepG2 Assay for human Estrogen-Related Receptor alpha (ERRa) (AID 2282971; active means hit-call score of the fitted dose curve at least 0.9, where 1 is the maximum); conditions: HepG2 Attagene TRANS reporter, ERRa transactivation
# Summary of the method: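 HepG2 cells transiently transfected with GAL4-UAS reporter units and chimeric NR-Gal4 constructs; after 24 hour compound incubation, reporter mRNA quantified by RT-PCR, fluorescent labelling and capillary electrophoresis, gain of signal versus DMSO.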
# [13] = ATG_GAL4_TRANS: Attagene TRANS-FACTORIAL HepG2 Assay for GAL4 (Internal Marker) (AID 2282976; active means hit-call score of the fitted dose curve at least 0.9, where 1 is the maximum); conditions: HepG2 Attagene TRANS GAL4 internal marker reporter
# Summary of the method: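 Background-control readout: GAL4-UAS reporter transcript in transiently transfected HepG2 cells after 24 h compound exposure. Measured by RT-PCR, 6-FAM primer extension, HpaI digest and capillary electrophoresis; gain-of-signal fit versus DMSO.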
# [14] = molecular target: Glucocorticoid receptor (Homo sapiens) (UniProt P04150); experiment: ATG_GR_TRANS: Attagene TRANS-FACTORIAL HepG2 Assay for human Glucocorticoid Receptor (GR) (AID 2282978; active means hit-call score of the fitted dose curve at least 0.9, where 1 is the maximum;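 further: activators score as hits since higher reporter transcript over DMSO is fitted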); conditions: HepG2 Attagene TRANS GR reporter, mRNA transcription
# Summary of the method: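 After 24 h incubation with test chemical, transfected HepG2 cells were lysed for RNA; reporter cDNA was amplified, FAM-labelled, HpaI-digested and sized on a capillary analyser. Signal gain relative to DMSO was scored.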
# [15] = molecular target: Hepatocyte nuclear factor 4-alpha (Homo sapiens) (UniProt P41235); experiment: ATG_HNF4a_TRANS: Attagene TRANS-FACTORIAL HepG2 Assay for human Hepatocyte Nuclear Factor 4 alpha (HNF4a) (AID 2282982; active means hit-call score of the fitted dose curve at least 0.9, where 1 is the maximum); conditions: HepG2 HNF4a transactivation reporter, mRNA readout
# Summary of the method: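 Cells used were human HepG2, transiently carrying GAL4-UAS reporter units read out against exogenous NR-GAL4 chimeras. Reporter transcript levels after 24 h dosing were quantified by fluorescent RT-PCR and capillary electrophoresis.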
# [16] = ATG_M_32_TRANS: Attagene TRANS-FACTORIAL HepG2 Assay for M32 Transcription Factor (Internal Marker) (AID 2282984; active means hit-call score of the fitted dose curve at least 0.9, where 1 is the maximum); conditions: HepG2 Attagene TRANS M32 internal marker reporter
# Summary of the method: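 Human hepatoma HepG2, transient MRTU transfection, 24 h treatment. RNA → RT-PCR → fluorescent primer extension → HpaI digest (2 h, 37 C) → CE. Positive-direction fit vs DMSO.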
# [17] = molecular target: Estrogen receptor (Homo sapiens) (UniProt P03372); experiment: ATG_ERa_TRANS: Attagene TRANS-FACTORIAL HepG2 Assay for human Estrogen Receptor alpha (ERa) (AID 2282970; active means hit-call score of the fitted dose curve at least 0.9, where 1 is the maximum); conditions: HepG2 Attagene TRANS ERa GAL4 reporter, mRNA
# Summary of the method: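 HepG2 cells transiently transfected with multiplexed GAL4-UAS reporter units read out chimeric NR-Gal4 activity. After 24 h compound exposure, reporter mRNA was quantified by RT-PCR, 6-FAM labeling, HpaI digestion and capillary electrophoresis, relative to DMSO.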
# [18] = molecular target: Oxysterols receptor LXR-alpha (Homo sapiens) (UniProt Q13133); experiment: ATG_LXRa_TRANS: Attagene TRANS-FACTORIAL HepG2 Assay for human Liver X Receptor alpha (LXRa) (AID 2282980; active means hit-call score of the fitted dose curve at least 0.9, where 1 is the maximum); conditions: HepG2 Attagene TRANS reporter, LXRa transactivation
# Summary of the method: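 HepG2 cells transiently transfected with GAL4-UAS reporter units for chimeric NR-Gal4 proteins, exposed to chemicals for 24 h. Reporter mRNA quantified by RT-PCR and capillary electrophoresis; gain of signal fitted relative to DMSO.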
# [19] = molecular target: Nuclear receptor subfamily 4 group A member 2 (Homo sapiens) (UniProt P43354); experiment: ATG_NURR1_TRANS: Attagene TRANS-FACTORIAL HepG2 Assay for human Nuclear Receptor Related Protein 1 (NURR1) (AID 2282985; active means hit-call score of the fitted dose curve at least 0.9, where 1 is the maximum); conditions: HepG2 Attagene TRANS reporter, mRNA readout
# Summary of the method: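 After 24 h chemical dosing, total RNA from transiently transfected HepG2 cells was reverse-transcribed and reporter cDNA PCR-amplified, FAM-labelled and analysed by capillary electrophoresis. Activity fitted in positive direction, DMSO as negative control.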
# Nuclear respiratory factor 1 (Homo sapiens), sequence (Q16656 whole entry, looked up): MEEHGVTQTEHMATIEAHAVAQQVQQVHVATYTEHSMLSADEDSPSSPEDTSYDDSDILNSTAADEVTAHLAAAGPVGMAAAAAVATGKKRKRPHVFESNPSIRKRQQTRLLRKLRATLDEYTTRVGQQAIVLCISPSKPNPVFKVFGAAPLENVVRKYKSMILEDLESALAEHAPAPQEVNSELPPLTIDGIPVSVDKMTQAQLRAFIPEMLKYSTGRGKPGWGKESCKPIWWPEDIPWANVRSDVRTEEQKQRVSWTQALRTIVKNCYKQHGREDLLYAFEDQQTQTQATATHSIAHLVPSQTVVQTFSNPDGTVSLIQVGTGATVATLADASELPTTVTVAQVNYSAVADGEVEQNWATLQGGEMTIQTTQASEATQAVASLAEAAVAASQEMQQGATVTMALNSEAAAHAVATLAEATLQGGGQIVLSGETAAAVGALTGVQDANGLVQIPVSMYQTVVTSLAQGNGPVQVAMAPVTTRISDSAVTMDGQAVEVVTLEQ
# X-box-binding protein 1 (Homo sapiens), sequence (P17861 whole entry, looked up): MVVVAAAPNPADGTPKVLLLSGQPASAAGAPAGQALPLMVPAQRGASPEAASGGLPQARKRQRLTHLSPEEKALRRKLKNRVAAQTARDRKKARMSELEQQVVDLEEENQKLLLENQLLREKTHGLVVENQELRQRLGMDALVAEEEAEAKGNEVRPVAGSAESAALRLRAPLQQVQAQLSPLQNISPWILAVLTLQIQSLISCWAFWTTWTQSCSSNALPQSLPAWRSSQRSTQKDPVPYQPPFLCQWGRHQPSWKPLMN
# Nuclear receptor subfamily 4 group A member 2 (Homo sapiens), sequence (P43354 whole entry, looked up): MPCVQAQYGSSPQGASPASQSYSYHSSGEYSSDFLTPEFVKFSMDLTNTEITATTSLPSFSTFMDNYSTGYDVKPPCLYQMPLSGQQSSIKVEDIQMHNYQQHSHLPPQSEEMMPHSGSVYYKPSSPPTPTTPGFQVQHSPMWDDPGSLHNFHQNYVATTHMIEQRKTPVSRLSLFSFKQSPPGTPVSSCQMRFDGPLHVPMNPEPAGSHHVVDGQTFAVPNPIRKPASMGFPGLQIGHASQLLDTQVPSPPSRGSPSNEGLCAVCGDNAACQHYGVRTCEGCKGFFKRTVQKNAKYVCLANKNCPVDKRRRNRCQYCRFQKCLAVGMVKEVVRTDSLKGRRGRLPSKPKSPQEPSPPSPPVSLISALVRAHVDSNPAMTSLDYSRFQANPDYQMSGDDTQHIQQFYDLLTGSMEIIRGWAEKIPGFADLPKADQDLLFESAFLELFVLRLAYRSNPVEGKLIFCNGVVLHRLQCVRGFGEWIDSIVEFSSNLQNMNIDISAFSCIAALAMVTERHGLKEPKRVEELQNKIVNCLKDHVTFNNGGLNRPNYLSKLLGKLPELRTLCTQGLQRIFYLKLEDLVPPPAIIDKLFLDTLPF
# Transcriptional activator Myb (Homo sapiens), sequence (P10242 whole entry, looked up): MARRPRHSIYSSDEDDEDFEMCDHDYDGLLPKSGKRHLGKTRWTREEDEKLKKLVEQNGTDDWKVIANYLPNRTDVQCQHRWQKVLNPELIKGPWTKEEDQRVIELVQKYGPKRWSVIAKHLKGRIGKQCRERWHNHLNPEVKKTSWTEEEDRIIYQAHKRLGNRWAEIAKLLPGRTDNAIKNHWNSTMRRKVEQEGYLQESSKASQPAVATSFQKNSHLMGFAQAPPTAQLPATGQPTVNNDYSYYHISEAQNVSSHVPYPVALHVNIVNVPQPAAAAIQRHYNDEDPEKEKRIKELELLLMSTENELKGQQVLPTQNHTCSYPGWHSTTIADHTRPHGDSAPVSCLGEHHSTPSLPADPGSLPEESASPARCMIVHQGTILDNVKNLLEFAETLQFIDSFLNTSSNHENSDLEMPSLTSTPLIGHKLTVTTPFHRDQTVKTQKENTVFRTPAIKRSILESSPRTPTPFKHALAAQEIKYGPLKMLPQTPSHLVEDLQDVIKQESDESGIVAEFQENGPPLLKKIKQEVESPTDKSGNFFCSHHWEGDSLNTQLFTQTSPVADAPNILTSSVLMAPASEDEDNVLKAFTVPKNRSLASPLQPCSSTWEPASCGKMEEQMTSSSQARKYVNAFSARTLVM
# Oxysterols receptor LXR-beta (Homo sapiens), sequence (P55055 whole entry, looked up, the tested form may be a part): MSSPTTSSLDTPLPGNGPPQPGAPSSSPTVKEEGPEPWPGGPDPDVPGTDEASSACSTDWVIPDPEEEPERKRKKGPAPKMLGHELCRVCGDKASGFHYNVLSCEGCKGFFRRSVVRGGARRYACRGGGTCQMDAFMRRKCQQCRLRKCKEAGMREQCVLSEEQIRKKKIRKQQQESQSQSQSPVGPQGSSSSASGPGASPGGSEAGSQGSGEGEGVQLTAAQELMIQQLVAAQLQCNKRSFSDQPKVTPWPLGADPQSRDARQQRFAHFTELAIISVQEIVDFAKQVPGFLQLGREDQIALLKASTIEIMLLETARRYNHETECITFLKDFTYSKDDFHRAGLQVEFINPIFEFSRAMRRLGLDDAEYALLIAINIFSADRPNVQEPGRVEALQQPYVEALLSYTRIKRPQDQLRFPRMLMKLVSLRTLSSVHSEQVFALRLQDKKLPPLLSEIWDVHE
# Bile acid receptor (Homo sapiens), sequence (Q96RI1 whole entry, looked up, the tested form may be a part): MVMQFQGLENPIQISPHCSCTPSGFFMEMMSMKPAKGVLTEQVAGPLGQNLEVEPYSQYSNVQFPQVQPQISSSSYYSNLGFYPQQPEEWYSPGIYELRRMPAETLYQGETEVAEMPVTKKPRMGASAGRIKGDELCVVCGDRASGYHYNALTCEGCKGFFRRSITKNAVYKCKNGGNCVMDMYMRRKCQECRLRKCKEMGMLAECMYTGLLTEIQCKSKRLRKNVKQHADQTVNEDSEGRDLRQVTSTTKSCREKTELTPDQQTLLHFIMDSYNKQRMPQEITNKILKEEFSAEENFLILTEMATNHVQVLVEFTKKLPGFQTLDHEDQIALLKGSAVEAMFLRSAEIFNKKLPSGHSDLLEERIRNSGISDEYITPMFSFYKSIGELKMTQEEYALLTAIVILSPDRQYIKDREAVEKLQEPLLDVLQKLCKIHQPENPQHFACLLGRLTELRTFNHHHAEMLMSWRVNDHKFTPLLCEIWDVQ
# Nuclear receptor subfamily 1 group I member 3 (Homo sapiens), sequence (Q14994 whole entry, looked up, the tested form may be a part): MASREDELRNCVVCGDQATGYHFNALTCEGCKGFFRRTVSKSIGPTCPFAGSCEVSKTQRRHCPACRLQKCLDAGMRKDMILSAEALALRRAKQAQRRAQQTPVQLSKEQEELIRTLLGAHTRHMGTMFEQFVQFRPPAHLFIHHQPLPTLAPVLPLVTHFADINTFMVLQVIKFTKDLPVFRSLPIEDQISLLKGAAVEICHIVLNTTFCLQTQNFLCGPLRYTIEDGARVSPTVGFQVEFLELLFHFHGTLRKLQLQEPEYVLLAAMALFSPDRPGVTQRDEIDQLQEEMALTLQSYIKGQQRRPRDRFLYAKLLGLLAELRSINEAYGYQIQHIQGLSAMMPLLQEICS
# Estrogen receptor (Homo sapiens), sequence (P03372 whole entry, looked up, the tested form may be a part): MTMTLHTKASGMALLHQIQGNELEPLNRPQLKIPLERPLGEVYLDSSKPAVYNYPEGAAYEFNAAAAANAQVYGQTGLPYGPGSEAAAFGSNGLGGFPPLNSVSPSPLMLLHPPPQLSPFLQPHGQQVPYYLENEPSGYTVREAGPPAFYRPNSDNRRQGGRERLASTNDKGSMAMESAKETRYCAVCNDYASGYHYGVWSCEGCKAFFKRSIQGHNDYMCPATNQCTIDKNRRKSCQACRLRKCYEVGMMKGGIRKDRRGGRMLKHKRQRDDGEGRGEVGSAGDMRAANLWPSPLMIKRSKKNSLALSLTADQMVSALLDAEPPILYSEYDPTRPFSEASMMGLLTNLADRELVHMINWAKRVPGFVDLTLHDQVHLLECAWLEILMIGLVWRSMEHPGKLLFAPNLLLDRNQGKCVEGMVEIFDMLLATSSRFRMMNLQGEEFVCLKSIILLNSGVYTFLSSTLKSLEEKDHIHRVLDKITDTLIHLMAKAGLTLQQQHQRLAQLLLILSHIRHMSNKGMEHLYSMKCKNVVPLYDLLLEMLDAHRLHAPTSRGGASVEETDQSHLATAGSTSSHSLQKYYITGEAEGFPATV
# Estrogen-related receptor gamma (Homo sapiens), sequence (P62508 whole entry, looked up, the tested form may be a part): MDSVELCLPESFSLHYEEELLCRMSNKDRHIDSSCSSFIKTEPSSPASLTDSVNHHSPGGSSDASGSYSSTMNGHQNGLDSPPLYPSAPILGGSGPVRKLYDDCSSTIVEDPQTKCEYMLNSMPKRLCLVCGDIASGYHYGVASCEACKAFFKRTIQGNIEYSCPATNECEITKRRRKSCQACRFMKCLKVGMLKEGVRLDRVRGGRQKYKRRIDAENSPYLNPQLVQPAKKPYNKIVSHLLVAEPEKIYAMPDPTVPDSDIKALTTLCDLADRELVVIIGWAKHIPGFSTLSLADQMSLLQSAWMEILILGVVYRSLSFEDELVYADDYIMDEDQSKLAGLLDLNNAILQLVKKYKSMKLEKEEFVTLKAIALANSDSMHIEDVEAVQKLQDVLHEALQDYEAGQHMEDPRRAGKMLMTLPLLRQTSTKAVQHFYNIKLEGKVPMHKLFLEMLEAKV
# Steroid hormone receptor ERR1 (Homo sapiens), sequence (P11474 whole entry, looked up, the tested form may be a part): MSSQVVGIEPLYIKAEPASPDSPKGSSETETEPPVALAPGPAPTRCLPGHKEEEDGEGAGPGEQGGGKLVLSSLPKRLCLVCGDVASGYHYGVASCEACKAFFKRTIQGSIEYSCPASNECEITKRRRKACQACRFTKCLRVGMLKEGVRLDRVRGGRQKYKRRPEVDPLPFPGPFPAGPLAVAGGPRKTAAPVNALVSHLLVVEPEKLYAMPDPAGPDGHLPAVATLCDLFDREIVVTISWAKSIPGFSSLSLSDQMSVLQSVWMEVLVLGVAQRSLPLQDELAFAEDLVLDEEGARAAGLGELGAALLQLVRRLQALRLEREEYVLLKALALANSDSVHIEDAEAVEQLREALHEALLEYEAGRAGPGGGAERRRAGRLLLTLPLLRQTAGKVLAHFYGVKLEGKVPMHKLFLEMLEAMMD
structure (smiles),measurement,setting,value
COc1ccccc1[N+](=O)[O-],outcome,[1],inactive
same,outcome,[2],inactive
same,outcome,[3],inactive
same,outcome,[4],inactive
same,outcome,[5],inactive
same,outcome,[6],inactive
same,outcome,[7],inactive
same,outcome,[8],inactive
same,outcome,[9],inactive
same,outcome,[10],inactive
same,outcome,[11],inactive
CCCCCCCCCCCCCC(=O)OCC(O)CO (centres undefined),outcome,[1],inactive
same,outcome,[2],inactive
same,outcome,[3],inactive
same,outcome,[12],inactive
same,outcome,[5],inactive
same,outcome,[13],inactive
same,outcome,[14],inactive
same,outcome,[7],inactive
same,outcome,[8],inactive
same,outcome,[15],inactive
same,outcome,[9],inactive
same,outcome,[16],inactive
same,outcome,[10],inactive
same,outcome,[11],inactive
CN(c1nccc(=O)[nH]1)C1CCN(c2nc3ccccc3n2Cc2ccc(F)cc2)CC1,outcome,[1],inactive
same,outcome,[2],inactive
same,AC50,[3],9.35 µM (active)
same,outcome,[17],inactive
same,outcome,[5],inactive
same,outcome,[13],inactive
same,outcome,[18],inactive
same,outcome,[8],inactive
same,outcome,[9],inactive
same,outcome,[19],inactive
same,outcome,[10],inactive
same,outcome,[11],inactive
Cc1cccc(Nc2ccccc2)c1,outcome,[1],inactive
same,outcome,[2],inactive
same,AC50,[3],58.2 µM (active)
same,outcome,[4],inactive
same,AC50,[5],133 µM (active)
same,outcome,[9],inactive
same,outcome,[19],inactive
same,AC50,[10],170 µM (active)
same,outcome,[11],inactive
CCCCC1(COC(=O)CCC(=O)O)C(=O)N(c2ccccc2)N(c2ccccc2)C1=O,outcome,[1],inactive
same,outcome,[2],inactive
same,outcome,[3],inactive
same,outcome,[17],inactive
same,outcome,[5],inactive
same,outcome,[9],inactive
same,outcome,[19],inactive
same,outcome,[10],inactive
